Screening results from PubChem.
MEKK3 PB1 HTS – modulators of MEKK3-MEK5 PB1 binding, primary screen, biochemical, wildtype MEKK3, multiplex bead flow cytometry, Alexa488-MEK5; Mitogen-activated protein kinase kinase kinase 3 (Homo sapiens), Q99759; bead-based flow cytometry, Alexa488-MEK5 binding to MEKK3; actives lie on both sides; 0 = blocked by unlabeled MEK5, 100 = vehicle; binding response (% of control), % at 10 µM; actives 1.4% (n = 290,000); AID 1529, 2009;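 active = binding response more than 3 SD above or below the average of its plate-row segment, actives on both sides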;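 also: Alexa488 bead fluorescence after subtracting the streptavidin-only scavenger bead signal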
GRK2 inh – compounds blocking aptamer binding on GRK2 – biochemical, human GRK2, bead flow cytometry, HTS, primary screen; FAM-aptamer displacement from GRK2; inhibition of aptamer binding, % at 10 µM; actives 0.59% (n = 330,000);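 active = inhibition of aptamer binding above 40%, roughly 3 SD of noise, on plates passing a quality check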;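 also: median bead fluorescence of bound FAM aptamer so fluorescent compounds give negative values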
MEKK2wt PB1 HTS – modulators of MEK5 binding to wildtype MEKK2, primary screen, biochemical, multiplex bead flow cytometry, Alexa488-MEK5 | binding response (% of control), % at 10 µM | Mitogen-activated protein kinase kinase kinase 2 (Homo sapiens), Q9Y2U5 | Alexa488-MEK5 binding to MEKK2 WT; actives lie on both sides | AID 1531, 2009 | actives 1.1% (n = 290,000); in the data active = binding response below about 67% or above about 130%
MEKK2 mut-MEK5 – MEK5 binding signal on mutant MEKK2 PB1, primary screen, biochemical, multiplex bead flow cytometry, Alexa488-MEK5. percent response, % at 10 µM. AID 1530, 2009. Alexa488-MEK5 binding to MEKK2 mutant. actives 0.35% (n = 290,000); in the data active = percent response above about 24%, passing the limit was not always enough
MEKK2wt confirm – modulators of MEK5 binding to wildtype MEKK2, confirmation, biochemical, single concentration, multiplex bead flow cytometry; AID 1892, 2009; shares compounds with MEKK3 PB1 HTS; Alexa488-MEK5 binding to MEKK2 WT; actives lie on both sides; binding response (% of control), % at 10 µM; actives 2.4% (n = 5,900); in the data active = binding response below about 16% or above about 210%; inactive = in between
MEKK2mut confirm – mutant MEKK2 PB1-MEK5 binding signal retest – biochemical, single concentration, multiplex bead flow cytometry, confirmation | shares compounds with MEKK3 PB1 HTS | Alexa488-MEK5 binding to MEKK2 mutant | percent response, % at 10 µM | actives 2% (n = 5,900) | AID 1893, 2009; in the data active = percent response mostly above about 71%, no sharp cut-off; inactive = mostly below about 38%;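 also: higher means compound restores mutant binding toward wildtype level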
MEKK3 confirm – MEKK3 wild-type PB1 binding to MEK5, inhibitors, confirmation, biochemical, bead multiplex flow cytometry, single concentration, wildtype; shares compounds with MEKK3 PB1 HTS; Alexa488-MEK5 binding to MEKK3; hits give low values; binding response (% of control), % at 10 µM; actives 1.8% (n = 5,900); AID 1894, 2009;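 active = binding response below 72% of control, or above a set upper limit, though filed actives all read lower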;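 also: 100% = DMSO only wells and 0% = binding blocked by excess unlabeled MEK5; lower values mean stronger disruption of MEK5 binding to MEKK3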
An asterisk follows results filed as active; / = not tested or not shown; [ ] = dose if it differs, or a comment. The list is not random: actives were taken first. Their share in the collection is about 2.5%.

SMILES	MEKK3 PB1 HTS	GRK2 inh	MEKK2wt PB1 HTS	MEKK2 mut-MEK5	MEKK2wt confirm	MEKK2mut confirm	MEKK3 confirm
CCC1=NN(S(=O)(=O)c2ccc(C)cc2)C(O)(C(F)(F)F)C1 (stereo not given)	128.0*	5.0	114.0	1.0	102.0	-2.0	105.0
Cc1ccnc(SCC(=O)N2CCN(c3ccccc3)CC2)n1	88.0	3.0	99.0	3.0	/	/	/
CSc1cccc(NC(=S)NN(C)C)c1	68.0*[inhibitor]	2.0	60.0*[inhibitor]	-34.0	114.0	4.0	106.0
CN(C)n1cccc1/C=C(\C#N)S(=O)(=O)c1ccc(Cl)cc1	139.0*	2.0	120.0	33.0	101.0	-6.0	104.0
N#Cc1ccccc1OCC(=O)Nc1nnc(C2CC2)s1	/	0.0	/	/	/	/	/
O=C1CC(c2ccc3c(c2)OCCO3)Oc2ccccc21 (stereo not given)	95.0	0.0	102.0	-2.0	/	/	/
CCc1c(C)nc2ncnn2c1N1CCCC(C(=O)NCc2ccco2)C1 (stereo not given)	106.0	0.0	109.0	5.0	/	/	/
CCOc1ccc(OCCOC(=O)C2CCN(S(=O)(=O)c3ccc(C)c(C)c3)CC2)cc1	/	2.0	/	/	/	/	/
COc1ccc(CCNC(=O)/C(=C/c2cccnc2)NC(=O)c2ccccc2)cc1	128.0*	2.0	101.0	-1.0	96.0	-11.0	101.0
CCCSc1nc(C)cc(=O)[nH]1	101.0	1.0	105.0	2.0	/	/	/
CC(CCc1ccc(O)cc1)NCCC(c1ccccc1)c1ccccc1 (stereo not given)	106.0	0.0	144.0*	20.0	139.0	21.0	105.0
CC1CCN(CCCNC(=O)c2ccc3c(=O)n(Cc4ccc(Cl)cc4)c(=S)[nH]c3c2)CC1	100.0	0.0	118.0	0.0	/	/	/
CCCCn1c(N)c(N(CCOC)C(=O)COC(=O)CCOc2ccc(C)cc2)c(=O)[nH]c1=O	/	0.0	/	/	/	/	/
Cc1ccc2nc(NC(=O)CN3CCN(c4ccccn4)CC3)sc2c1	103.0	0.0	105.0	6.0	/	/	/
CCOC(=O)c1c(C)[nH]c(C)c1C(=O)CSc1nc2ccccc2n1CC	135.0*	0.0	102.0	0.0	102.0	-3.0	100.0
CN(C)CCCN(C(=O)c1ccc2ccccc2c1)c1nc2cc3c(cc2s1)OCO3	106.0	0.0	142.0*	24.0*	140.0	19.0	104.0
CCOC(=O)c1ccc(NC(=S)NN2CCN(C)CC2)cc1	41.0*[inhibitor]	1.0	58.0	-6.0	98.0	-3.0	99.0
CCCCNC(=S)NNC(=O)c1ccncc1	35.0*[inhibitor]	3.0	50.0	-16.0	102.0	-2.0	104.0
CN(C)CCCN1c2ccccc2Sc2ccccc21	104.0	0.0	106.0	8.0	/	/	/
CC1=C(C(=O)O)N2C(=O)C(NC(=O)c3ccn(C)n3)C2SC1 (stereo not given)	106.0	0.0	106.0	5.0	/	/	/
O=C(/C=C/c1ccc(OC(F)F)cc1)Nc1cccc(S(=O)(=O)NC2=NCCCCC2)c1	106.0	0.0	107.0	5.0	/	/	/
COC(=O)c1cc(S(=O)(=O)N2CCN(C(=O)c3ccco3)CC2)cn1C	97.0	2.0	100.0	-1.0	/	/	/
O=C(O)CC12CC3CC(C1)CC(n1ncc(NCc4ccc5c(c4)OCO5)c(Cl)c1=O)(C3)C2	106.0	1.0	109.0	15.0	/	/	/
Cc1cc(NC(=O)c2sc(Nc3cccc(C(F)(F)F)c3)nc2N)no1	140.0*	0.0	128.0	9.0	105.0	8.0	104.0
COc1ccc(-c2cn3cc([N+](=O)[O-])ccc3n2)cc1OC	75.0*[inhibitor]	1.0	90.0	-1.0	112.0	11.0	107.0
